Shown is part of a subset that was picked to be rich in hits.
Tgondii IFNg – T. gondii growth inhibition under IFN-gamma. Toxoplasma gondii growth in IFN-gamma-treated host cells; stronger effect = lower value. activity change, negative = inhibition, % (concentration not given with the values). actives 3.8% (n = 69,000). AID 1259416; in the data active = activity change below about -70%, passing the limit was not always enough;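 note: host cells are HeLa cells infected with Toxoplasma gondii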
An asterisk follows results filed as active; i = inactive.

SMILES	Tgondii IFNg
c1cc(-c2nccn2CCC2CCCCO2)cc(-n2cccn2)c1 (centres undefined)	-51
COc1ccc(CCC(=O)N2CCC3(CC2)Nc2cc(OC)ccc2-n2cccc23)cc1	-82*
O=C(CN1CCC(c2nc3ccccc3[nH]2)CC1)N1CCCc2ccccc21	-7
CCSc1nc(CC(=O)NCCS(=O)(=O)N(C)C)cs1	-2
COc1cccc(-c2cccc(CN(C)Cc3cc(C)[nH]n3)c2)c1	-82*
C[C@H]1CN2C[C@H](O)CC2CN1Cc1cn(CC(=O)NCc2ccco2)c2ccccc12 (some centres undefined)	44
COCCN1C(=O)CCc2cc(NC(=O)c3ccc(C)cc3)ccc21	-5
CC(C)CCn1c(CN2CCN3C(=O)CNC(=O)C3C2)nc2ccccc21 (centres undefined)	-5
CCN1C(=O)CCc2cc(NC(=O)c3ccc(C(C)C)cc3)ccc21	-105*
CN1c2ccccc2[C@H]2CN(C(=O)C3CC3)CC[C@H]21	-3
Cc1ccc(C)c2c1cc(C(=O)N(Cc1ccccn1)CC1CCCO1)n2C (centres undefined)	6
CC(C)Oc1ccc2c(=O)c(-c3ccccc3)coc2c1	431
C=CCOC[C@H]1CNC(=O)[C@H]2CCN(C(=O)N3CCCC3)CC[C@@H]12	25
CCCc1ncc(-c2ccncc2C)c(C2CCCN2C(=O)c2sc(NC)nc2C)n1 (centres undefined)	-13
O=C(NCCc1csc(-c2ccccc2)n1)[C@H]1CSCN1S(=O)(=O)c1ccccc1F	-47
N[C@@H]1CC[C@@H](NS(=O)(=O)c2cc(Cl)c(Cl)s2)C1	-11
C[C@H](CO)N1C[C@H](C)[C@H](CN(C)S(=O)(=O)c2ccc(Cl)cc2)Oc2c(NC(=O)Nc3ccc(F)cc3)cccc2C1=O	-81*
CC(C)OC(=O)c1ccc(NC(=O)c2cncc(Br)c2)cc1	40
Clc1ccccc1CNc1nc(-c2nnc(-c3ccccc3)o2)nc2ccccc12	-49
Cc1cc(C(F)(F)F)n2ncc(C(=O)N3CCCC(N(C)C)CC3)c2n1 (centres undefined)	-9
O=C(NCCc1csc(-c2ccc(C(F)(F)F)cc2)n1)C(=O)Nc1ccc2c(c1)OCCO2	186
CCS(=O)(=O)N1CCC2(CCC2NC(=O)c2cnccn2)CC1 (centres undefined)	6
CC(C)c1ocnc1C(=O)N1CCC(c2cc(Cc3ccccc3)[nH]n2)CC1	9
C=CC(=O)Nc1cccc(Sc2nc(Nc3ccc(N4CCN(C)CC4)cc3)ncc2Cl)c1	-82*
O=c1[nH]c2ccccc2c(O)c1-c1nc(-c2ccc(Br)cc2)no1	27
SMILES	Tgondii IFNg
COc1ccc(F)c([C@@H]2NC(=O)CC[C@H]2NCc2cn[nH]c2-c2ccccc2)c1	-1
COc1ccc2c(c1)c(CN(C)Cc1n[nH]c3c1CCCC3)cn2C(C)C	17
O=C(COc1ccc2c(c1)OCO2)N1CCN(C(=O)c2ccco2)CC1	16
CCOc1ccc(NC(=O)COc2nc(C)nc3ccccc23)cc1	7
CN1CCN(c2cccc(Nc3nc4c(-c5ccc(S(C)(=O)=O)cc5)cccn4n3)c2)CC1	17
CCOc1ccc(NC(=O)c2nc(Nc3ccc(C)cc3)c3ccccc3n2)cc1	71
COc1cccc(CNC(=O)Cn2ncc3c(N4CCOCC4)ncnc32)c1	64
CC(C)N1CCC2(CCOCC2NC(=O)c2ccccc2)CC1 (centres undefined)	5
O=C1NC(c2ccccc2)(C(F)(F)F)SC(=Nc2ccccc2)N1c1ccccc1 (centres undefined)	-40
O=[N+]([O-])c1cc(/C=N/n2cnnc2)ccc1N1CCCC1	-90*
C[C@@H]1CN([C@@H](C)CO)C(=O)Cc2cc(NC(=O)C3CCCCC3)ccc2O[C@@H]1CN(C)Cc1ccc(Cl)c(Cl)c1	-87*
O=C(NCC(c1cccnc1)c1c[nH]c2ccccc12)Nc1ccc(Br)cc1F (centres undefined)	-116*
O=c1c(O)cccc2cc(O)c(O)c(O)c12	12
COc1cccc(CNC2=NCCOc3ccccc32)c1	18
CCOCc1nnn2c1CN(Cc1cnn(C)c1)CC2	6
CCOC(=O)CC(NC(=O)N1CCC2(CC1)Nc1ccccc1-n1cccc12)c1ccccc1 (centres undefined)	136
Cc1ccccc1-c1cccc(CN2CCN(C3CCN(C(C)C)CC3)C(CCO)C2)c1 (centres undefined)	-47
Cc1ccc(NC(=O)C(=O)NCCc2sc(-c3ccccc3)nc2C)cc1Cl	-62
Cc1ccc(S(=O)(=O)NCCc2sc(-c3ccccc3)nc2C)cc1C	81
c1csc(-c2[nH]ncc2-c2ccnc(N3CCOCC3)n2)c1	-106*
CN(C)/N=N/c1nc[nH]c1C(N)=O	-83*
CCN(CCO)C(=O)c1coc(COc2ccc(F)cc2Cl)n1	-54
